Screening data: PubChem, National Center for Advancing Translational Sciences (NCATS)
DRD3 agonist: qHTS of D3 Dopamine Receptor Agonist: qHTS | D(3) dopamine receptor (Homo sapiens), P35462 | D3R DiscoveRx beta-arrestin cells, luminescence, 90 min | max activation, % | actives 0.58% (n = 410,000); in the data active means max activation above about 30%; further: 0% is about no effect
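Agonist mode: compounds and dopamine controls were applied to plated cells for 90 min at 37 degrees C after an overnight attachment at 1500 cells/well. Luminescent read-out followed 30 - 60 minutes at room temperature with DiscoveRx detection reagent.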
D3 antag: qHTS of D3 Dopamine Receptor Antagonist: qHTS; max response, negative = inhibition, %; AID 652054, 2013; D3R cells, DiscoveRx beta-arrestin luminescence, antagonist mode; hits give low values; actives 2.5% (n = 360,000); in the data active means max response below about -50%; inconclusive means no clear call, values can overlap the other calls; further: on the % scale 0 is the no-effect control and ±100 the full control effect
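Cells expressing the human receptor were seeded at 1500 cells/well, incubated overnight at 37 degrees C in 5% CO2, then exposed to library compounds with dopamine controls for 90 minutes at 37 degrees C before luminescent detection.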
D1 agonist: Allosteric Agonists of the Human D1 Dopamine Receptor: qHTS; D(1A) dopamine receptor (Homo sapiens), P21728; HEK293 T-REx D1 cells, calcium flux, agonist mode; activation, % at 2 µM; actives 1% (n = 360,000); AID 504660, 2011; in the data active means activation above about 30%; further: 0% is about no effect
Target sequence (P21728 whole entry, looked up): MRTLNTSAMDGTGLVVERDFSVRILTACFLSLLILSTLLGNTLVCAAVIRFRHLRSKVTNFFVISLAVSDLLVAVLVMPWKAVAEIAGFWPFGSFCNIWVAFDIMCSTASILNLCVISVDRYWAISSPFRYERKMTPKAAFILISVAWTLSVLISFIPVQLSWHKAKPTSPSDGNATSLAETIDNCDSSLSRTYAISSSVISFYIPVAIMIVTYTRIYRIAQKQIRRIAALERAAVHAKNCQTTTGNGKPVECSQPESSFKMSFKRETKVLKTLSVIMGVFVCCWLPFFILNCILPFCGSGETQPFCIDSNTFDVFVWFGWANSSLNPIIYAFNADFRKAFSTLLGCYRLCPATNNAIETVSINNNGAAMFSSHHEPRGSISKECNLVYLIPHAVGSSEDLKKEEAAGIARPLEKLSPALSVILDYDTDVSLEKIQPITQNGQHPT
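Inducible HEK293 T-REx D1 cells, force-coupled to calcium signalling, were plated at 4000 cells/well with tetracycline and held overnight at 30 C. After no-wash calcium dye loading, compound-evoked calcium rise over 180 s flagged agonists.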
D1 PAM: Potentiators of Human D1 Dopamine Receptor: qHTS; HEK293 TREx D1 cells, calcium flux, dopamine EC20 potentiation; potentiation, % at 10 µM; actives 0.036% (n = 360,000); AID 504651, 2011; in the data active means potentiation above about 30%; further: 0% is about no effect
D1 antagonist: Antagonist of Human D 1 Dopamine Receptor: qHTS; D(1A) dopamine receptor (Homo sapiens), P21728; HEK293 TREx D1 cells, calcium flux, dopamine EC80; hits give low values; activity change, negative = inhibition, % at 10 µM; actives 3.2% (n = 360,000); AID 504652, 2011; in the data active means activity change below about -30%; further: on the % scale 0 is the no-effect control and ±100 the full control effect
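Tetracycline-induced HEK293 T-REx cells with force-coupled D1 receptor were loaded with a no-wash calcium dye. Compound was added after a 10 s baseline and read kinetically for 180 s; EC80 dopamine was then added and calcium flux followed another 180 s.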
The depositor's hits bear a star; ? = inconclusive; · = no result given. Most compounds without a hit are left out; they make up all but 6.1% or so of the library.

SMILES	DRD3 agonist	D3 antag	D1 agonist	D1 PAM	D1 antagonist
CN(C)c1ccc(C2C=C(c3ccc(Cl)cc3OC(F)F)Nc3ncnn32)cc1 (configuration not stated)	-9.5	-17.6	41.2*	-6.5	5.3
CCc1cccc(CC)c1NC(=O)C(CC)n1nc(C)n2c(cc3cc(C)ccc32)c1=O (configuration not stated)	-1.7	·	4.7	3.5	-20.8
O=C(Cc1ccc(NC(=O)N2CCCCc3ccccc32)cc1)Nc1ccccc1Br	-2.1	·	16.9	-3.9	0.1
Cc1ncoc1C(=O)NC1CCCc2c1cnn2-c1ccc(C(C)(C)C)cc1 (configuration not stated)	30.2*	34.4	10.5	-3.6	-14.3
Cc1cccc(CNC(=O)CSCc2cnn(-c3ccccc3)c2-n2cccc2)c1	-8.6	·	19.5	-1.8	-11.6
O=C(c1ccc(Cn2c(=S)[nH]c3ccc(N4CCOCC4)cc3c2=O)cc1)N1CCC(N2CCCCC2)CC1	1.6	8.5	1.6	-4.0	-7.9
CC(C)C[C@@H](CN)NC(=O)c1nc[nH]c1C(=O)N[C@@H](Cc1ccccc1)C(=O)CNC[C@H](C)NC(=O)c1nc[nH]c1C(=O)N[C@@H](C)C(=O)O	43.2*	20.8	·	·	·
Cc1nn(-c2cccc(Cl)c2)c2nc(-c3ccco3)cc(C(=O)O)c12	5.1	2.9	0.4	-3.0	2.1
Brc1ccc(-c2noc(COc3ccc4ccccc4c3)n2)o1	1.7	5.1	27.1	-6.5	-52.4*
COc1ccc2c(CNCCc3ccc(SC)cc3)c(C(=O)O)n(Cc3ccc(F)cc3)c2c1	-1.0	·	1.5	-1.0	10.6
O=[N+]([O-])c1cc2cccnc2c2ncccc12	-6.6	-12.3	-0.2	1.8	-1.0
CCOc1ccc(NC(=S)N2CCCN(Cc3cccc(Cl)c3)C2)cc1	-13.1	-73.6*	0.5	-5.0	-11.2
CCCCNC(=O)COC(=O)c1c2c(nc3ccccc13)/C(=C\c1cccs1)CC2	34.1*	72.0	·	·	·
COc1ccc(OC)c(-n2c(=S)[nH]c3c(sc(=S)n3-c3ccccc3C)c2=O)c1	-4.8	-20.0	0.6	-0.4	1.2
CCCn1c(=O)c(C(=O)Nc2cccc(C)n2)c(O)c2ccccc21	0.2	0.2	3.6	3.8	13.9
O=C(Cn1nc2ccccc2n1)N/N=C/c1cc(Cl)cc([N+](=O)[O-])c1O	-15.7	-82.9*	3.3	6.4	-1.3
Cn1cc(CN2CCC(C(=O)Nc3cccc(-c4cscn4)c3)CC2)cn1	-3.9	2.0	0.1	-8.2	-48.9*
CN(C)CC(CCC(CN(C)C)C(O)(c1ccccc1)c1ccccc1)C(O)(c1ccccc1)c1ccccc1 (configuration not stated)	-7.9	?	27.3	-6.9	-41.4*
N#CC(c1ccc(Cl)cc1)c1c(Cl)cc(-n2ncc(=O)[nH]c2=O)cc1Cl (configuration not stated)	1.1	·	·	·	·
CC(=O)c1ccc(NC(=O)C2(c3ccccc3)CC2(Cl)Cl)cc1 (configuration not stated)	-6.9	-12.0	37.6*	0.5	4.7
CCOC(=O)C1CCN(CC(=O)Nc2c(C(=O)OC)[nH]c3ccc(Cl)cc23)CC1	13.2	-3.1	1.1	1.9	-24.5
COc1cccc2c1cc1c(=O)n(CC(=O)O)nc(C)n12	7.0	·	2.0	-2.7	6.9
COc1ccc(C2=NN(C(=O)CSc3nccn3C)C(c3ccco3)C2)cc1 (configuration not stated)	1.0	-19.0	·	·	·
O=C(CCCCn1c(=O)[nH]c2ccccc2c1=O)NC1CCN(Cc2ccccc2)CC1	-3.9	0.0	-2.5	-1.2	-1.8
Cc1ccc(CNC(=O)CSc2ncc3c(n2)-c2cc(Cl)ccc2N(C)S3(=O)=O)cc1	-1.7	·	3.0	5.0	28.9
SMILES	DRD3 agonist	D3 antag	D1 agonist	D1 PAM	D1 antagonist
O=C(N1CCOCC1)N1c2ccccc2Sc2ccccc21	-5.6	-76.7*	0.4	-3.2	4.1
CC(C)(C)OC(=O)N1CCC(CC2CC(c3cccc(Br)c3)=NO2)(C(=O)NCC2CCCCC2)CC1 (configuration not stated)	-39.1	-20.8	8.1	-7.0	-15.9
Cc1ccc(CNS(=O)(=O)c2ccc3c(c2)NC(=O)CS3)cc1	-13.1	-13.8	5.6	-3.2	-33.6*
Nc1ccn(CC(=O)N[C@H](CO)Cc2c[nH]c3ccccc23)c(=O)n1	4.7	-19.1	1.3	-3.9	-34.0*
CC1CCN(CCOCCOc2ccccc2-c2ccccc2)CC1	-19.5	-82.2*	11.9	-3.8	-12.0
Cc1ccc(OCCn2ccnc2)c(C)c1	-3.2	-21.2	1.6	-3.8	13.6
Cc1ccc(C(=O)c2cc(O)c(O)c([N+](=O)[O-])c2)cc1	0.9	·	·	·	·
O=C(CSc1nccn1Cc1ccco1)Nc1ccc(OC(F)(F)F)cc1	-12.8	·	0.4	-1.5	-13.6
O=C(Cc1ccccc1)Nc1ccccc1N1CCCC1	-7.4	-20.5	0.9	3.2	4.7
CCCCCCN1CCN(C2CN(C3CCCCC3)S(=O)(=O)C2)CC1 (configuration not stated)	-13.6	-116.7*	·	·	·
O=C(O)c1ccccc1-c1ccccc1C(=O)Nc1ccc(-c2nc3cc(Cl)ccc3o2)cc1	7.4	-4.6	6.5	-4.1	-30.5*
CCc1nc2ccc(C(=O)NCCOc3ccc(OC)cc3)cn2c1N(CCC(C)C)CCN(C)C	-28.2	-89.3*	·	·	·
CC(=O)[O][Al][O]C(C)=O	-9.4	·	·	·	·
COc1ccc(-n2c(SCC(=O)NCc3ccccc3)nc3c([nH]c4ccccc43)c2=O)cc1	-7.8	·	4.0	-3.4	0.0
O=C(NC1CCN(Cc2ccccc2)CC1)c1cccc(S(=O)(=O)Nc2ccc(SC(F)F)cc2)c1	-25.7	-100.7*	·	·	·
Cc1csc2c(N3CCN(S(=O)(=O)c4ccc(Cl)cc4)CC3)ncnc12	-2.4	-3.9	3.6	-3.4	-34.8*
COc1ccc(N(C)S(=O)(=O)c2cccc(C(=O)Nc3ccc4c(c3)OCCO4)c2)cc1	-15.3	21.7	-1.1	-11.2	-34.9*
Cc1cccc(NC(=O)CCN2CCN(C/C=C/c3ccccc3)CC2)c1	7.4	-63.9*	10.4	-1.7	-9.7
COc1ccccc1N1CCN(C(=O)c2cc3c(s2)CCC3)CC1	-12.9	-7.0	1.2	1.4	2.6
COc1ccc(S(=O)(=O)N(CC(=O)Nc2ccccc2Br)Cc2ccccc2)cc1	20.2	·	44.0*	-0.1	15.1
COc1ccc(-n2cnc3cc(C(=O)NCCC4=CCCCC4)ccc32)cc1	-0.5	·	4.5	-6.2	-16.1
O=C(NCCN1CCCC1)c1ccc(Cl)cc1	-11.1	-98.4*	-0.1	-3.5	-7.3
CCCCCn1c(=N)n(CC(O)COc2cccc(C)c2)c2ccccc21 (configuration not stated)	1.1	·	59.5*	-4.3	-5.9
CCc1c(C)nc2nc(SCc3ccccc3Cl)[nH]n2c1=O	10.8	-2.2	7.3	-8.8	-43.3*
